Consider nine compounds from PubChem BioAssay (NCATS).

Assay [1] is described as follows: Cell Viability - BJ (AID 421).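 Also: potency is read from the fitted curve at half-maximal effect; cells exposed to compound for 40 hours at 37 °C before readout.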 The following applies: BJ fibroblast viability, qHTS. In a few lines: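 Cytotoxicity as drop in intracellular ATP (CellTiter-Glo, 20 min RT) after 40 hr compound exposure of BJ fibroblasts at 37 °C. Titrations scaled between DMSO and 100 uM tamoxifen, Hill-fitted for AC50.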
In general terms: In qHTS, concentration-response curves come from the screen itself.

Assay [2] is described as follows: Cell Viability - Jurkat (AID 426;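 active = dose-dependent loss of cell ATP signal giving a full or clear fitted curve, ranked by lower potency value; inconclusive = weak partial curve or response only at the top dose; inactive = no loss of viability signal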;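 also: potency is read from the fitted curve at half-maximal effect; cells exposed to compound for 40 hours at 37 °C before ATP read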). The conditions noted are these: qHTS. In a few lines: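 Seed 5000 Jurkat E6-1 cells/well; add compound; incubate 40 hr at 37 °C; add CellTiter-Glo; wait 20 min at room temperature; read luminescence. Fit concentration-response with Hill equation for AC50.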
The nature of assay [3]: Cell Viability - NIH 3T3 (AID 541; active = well fitted curve in the direction sought with a large enough effect; inconclusive = small, poorly fitted or top-dose-only effect, or another doubt; inactive = no such curve, though single readings can be large; an effect the other way counts as inactive or inconclusive;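 also: cells exposed to compound for 40 hours; plate controls were DMSO alone for no effect and tamoxifen positive control for full effect; nearly all actives have a fitted effect of over 25% in size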). The following applies: NIH 3T3 cell viability, qHTS; activity change, negative = cytotoxicity: at 92.2 µM (top of the series). Summed up: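 AC50 values reflect concentration-dependent loss of intracellular ATP in NIH 3T3 cells after 40 hr treatment in complete culture medium, quantified by luciferase-based luminescence.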
A short description of assay [4]: Cell Viability - H-4-II-E (AID 543; active = well fitted curve in the direction sought with a large enough effect; inconclusive = small, poorly fitted or top-dose-only effect, or another doubt; inactive = no such curve, though single readings can be large; an effect the other way counts as inactive or inconclusive;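 also: cells exposed to compound for 40 hours; % is scaled to controls: 0 for no effect and ±100 for the full control effect; nearly all actives have a fitted effect of over 35% in size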). The conditions noted are these: H-4-II-E rat hepatoma viability; series mostly up to 92.2 µM. Summed up:
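Here, cytotoxicity is measured in the rat hepatoma line H-4-II-E as loss of intracellular ATP after 40 hr compound treatment, detected by luciferase luminescence.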

The nature of assay [5]: MultiTox-Fluor Cytotoxicity Assay - LYMP1-001 - Live Cells (AID 947; active = well fitted curve in the direction sought with a large enough effect; inconclusive = small, poorly fitted or top-dose-only effect, or another doubt; inactive = no such curve, though single readings can be large; an effect the other way counts as inactive or inconclusive;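 also: 0% = DMSO only and full inhibition = tetraoctylammonium bromide control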). The conditions noted are these: LYMP1-001 lymphoblastoid cells, live-cell protease fluorescence viability; series mostly up to 92.2 µM.
Assay [6] is described as follows: Cell Viability - LYMP2-004 (AID 966; active = well fitted curve in the direction sought with a large enough effect; inconclusive = small, poorly fitted or top-dose-only effect, or another doubt; inactive = no such curve, though single readings can be large; an effect the other way counts as inactive or inconclusive;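 also: plate controls were DMSO only for no effect and tetraoctylammonium bromide control for full effect; nearly all actives have a fitted effect of over 65% in size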). The following applies: LYMP2-004 lymphoblastoid cell viability, qHTS; series mostly up to 92.2 µM. Summed up:
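Acute toxicity is scored as a concentration-dependent drop in intracellular ATP, quantified by luciferase luminescence, in human lymphoblastoid cells exposed to compound for 24 hr. AC50 derives from Hill-equation modelling.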

Assay [7] addresses Glucocorticoid receptor (Homo sapiens) (UniProt P04150). Description: qHTS assay for small molecule agonists of glucocorticoid receptor signaling (AID 588532; active = well fitted curve in the direction sought with a large enough effect in the signal ratio, with a control signal flat; inconclusive = small, poorly fitted or top-dose-only effect, or a change in a side signal; inactive = no such curve, though single readings can be large or run the other way; the % refers to the signal ratio;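 also: 100% = dexamethasone at 0.1 µM and 0% = DMSO only wells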). The following applies: HeLa MMTV-bla, beta-lactamase ratio, agonist, 18 h; stronger effect = higher value; percent of dexamethasone control, DMSO zero. Summed up: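 MMTV-bla HeLa beta-lactamase reporter cells in 1% charcoal/dextran FBS medium, compounds up to 92 uM for 18 h at 37 C, CCF4 readout; normalized to 0.1 uM dexamethasone (100%), EC50 and efficacy from Hill fits.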

Assay [8] shares this target. Description: qHTS assay for small molecule antagonists of glucocorticoid receptor signaling (AID 588533; active = well fitted inhibition curve with a large enough effect in the signal ratio, with a control signal flat, not every such curve was filed as active; inconclusive = small, poorly fitted or top-dose-only effect, or effect the other way, or a change in a side signal; the % refers to the signal ratio;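 also: cells stimulated with 2 nM dexamethasone as agonist; % is scaled to controls: 0 for no effect and ±100 for the full control effect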). The conditions noted are these: HeLa MMTV-bla, GRE beta-lactamase ratio, antagonist mode, 18 h; series mostly up to 76.8 µM. Summed up:
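Antagonist-mode qHTS: compound titrations added to GRE-bla HeLa cells, then dexamethasone 2 nM final; 18 h, 37 C. CCF4 FRET fluorescence normalized to dexamethasone and DMSO; IC50 from Hill fit.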

Assay [9] concerns the target Peroxisome proliferator-activated receptor gamma (Homo sapiens) (UniProt P37231). The assay is described as follows: qHTS assay for small molecule agonists of peroxisome proliferator-activated receptor gamma signaling (AID 588536; active = well fitted curve in the direction sought with a large enough effect in the signal ratio, with a control signal flat, not every such curve was filed as active; inconclusive = small, poorly fitted or top-dose-only effect, or effect the other way, or a change in a side signal; inactive = no such curve, though single readings can be large or run the other way; the % refers to the signal ratio;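 also: 0% = DMSO basal wells and 100% = rosiglitazone at 2 µM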). The following applies: HEK293 PPARg-UAS-bla, beta-lactamase ratio, 16 h, percent of rosiglitazone response, DMSO as zero; series mostly up to 76.7 µM. Summed up:
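Ratiometric blue/green fluorescence (405 nm excitation; 460 and 530 nm emission) from CCF4-loaded HEK293 reporter cells serves as signal. Exposure to test compounds lasts 16 h at 37 C in medium containing 1% charcoal/dextran-treated serum.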

Assay [10] has the same target. The assay is described as follows: qHTS assay for small molecule antagonists of peroxisome proliferator-activated receptor gamma signaling (AID 588537; active = well fitted inhibition curve with a large enough effect in the signal ratio, with a control signal flat, not every such curve was filed as active; inconclusive = small, poorly fitted or top-dose-only effect, or effect the other way, or a change in a side signal; the % refers to the signal ratio;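 also: reporter cells co-stimulated with 50 nM rosiglitazone agonist during compound treatment; % of control where 0% means no effect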). The following applies: HEK293 PPARg-UAS-bla, beta-lactamase ratio, antagonist mode; series mostly up to 76.8 µM. In a few lines: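 Step one: plate 3000 HEK293 UAS-bla cells per well in medium with 1% stripped serum and hold 6-6.5 h at 37 C. Step two: add compound and 50 nM agonist for 16 h. Step three: CCF4 loading, fluorescence read.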

Assay [11] has as its target Retinoic acid receptor RXR-alpha (Homo sapiens) (UniProt P19793). Description: qHTS assay for small molecule agonists of retinoid X receptor alpha signaling (AID 588544).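 Also: 0% = DMSO basal wells and 100% = reference agonist.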 The following applies: HEK293T RXRa-UAS-bla, beta-lactamase reporter, 18 h; series mostly up to 76.7 µM.
Assay [12] can be described thus: qHTS assay for environmental chemicals that activate the Aryl hydrocarbon Receptor (AhR) signaling pathway (AID 651777; active = well fitted curve in the direction sought with a large enough effect; inconclusive = small, poorly fitted or top-dose-only effect, or another doubt; inactive = no such curve, though single readings can be large; an effect the other way counts as inactive or inconclusive; also: nearly all actives have a fitted effect of over 15% in size; also: potency is read from the fitted curve at half-maximal effect; as to activation: % of control where 0% means no effect). The conditions noted are these: 1A2-DRE human hepatoma cells, luciferase, 24 h; activation: stronger effect = higher value. In a few lines: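 Concentration–response screening used 1,200 1A2-DRE cells per well, 24 hr compound exposure (37 C, 5% CO2), and One-Glo luminescence as the AhR-driven CYP1A2 reporter signal.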

Assay [13] is described as follows: qHTS assay for small molecule agonists of the antioxidant response element (ARE) signaling pathway measured by Nrf2-dependant transcriptional activity (AID 720636; active = well fitted curve in the direction sought with a large enough effect in the repeat runs; inconclusive = weak or mixed curves; inactive = no such curve, though single readings can be large; an effect the other way counts as inactive or inconclusive; also: % of control where 0% means no effect). The conditions noted are these: ARE-luc HepG2, Nrf2 luciferase reporter, 16 h; series mostly up to 92.4 µM. Summed up:
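Attachment 6 hr at 37 C, then compound versus DMSO vehicle for 16 hr in ARE-luc HepG2 cells (1% dialyzed FBS); luminescence recorded 30 min after ONE-Glo addition at room temperature.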

Assay [14] concerns the target Estrogen receptor (Homo sapiens) (UniProt P03372). Description: qHTS assay for small molecule antagonists of estrogen receptor alpha signaling (AID 588513; active = well fitted curve in the direction sought with a large enough effect in the signal ratio, with a control signal flat, not every such curve was filed as active; inconclusive = small, poorly fitted or top-dose-only effect, or effect the other way, or a change in a side signal; inactive = no such curve, though single readings can be large or run the other way; the % refers to the signal ratio; also: potency is read from the fitted curve at half-maximal effect). The conditions noted are these: ER-alpha-UAS-bla HEK293, beta-lactamase ratio, antagonist mode; series mostly up to 76.9 µM. Summed up:
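ER-alpha-UAS-bla GripTite HEK 293 cells in medium with 2% charcoal/dextran-treated FBS were preincubated 4 h at 37 C, dosed with compound (1:2 titration), stimulated with 0.5nM 17-beta-estradiol for 18 h, then read by CCF4 beta-lactamase fluorescence.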

Assay [15] has the same target. The assay is described as follows: qHTS assay for small molecule agonists of estrogen receptor alpha signaling (AID 588514).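 Also: 0% = vehicle only and 100% = reference agonist; nearly all actives have a fitted effect of over 70% in size.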 The conditions noted are these: ER-alpha-UAS-bla HEK293, beta-lactamase ratio, 18 h; series mostly up to 76.8 µM. Summed up: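 Reporter-gene assay. […] controls beta-lactamase in HEK 293 GripTite cells; after 18 hrs with compound, CCF4 substrate is added for 2 hrs and fluorescence is read.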

A short description of assay [16]: qHTS assay for small molecule antagonists of peroxisome proliferator-activated receptor delta signaling (AID 588535; active = well fitted inhibition curve with a large enough effect in the signal ratio, with a control signal flat, not every such curve was filed as active; inconclusive = small, poorly fitted or top-dose-only effect, or effect the other way, or a change in a side signal; inactive = no such curve, though single readings can be large or run the other way; the % refers to the signal ratio;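 as to max response: cells co-treated with a PPAR-delta agonist as stimulator during compound exposure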). The conditions noted are these: HEK293T PPARd-UAS-bla, beta-lactamase FRET ratio, 18 h; 460 nm channel. In a few lines: (§1)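 Cells were seeded at 4000 per well in assay medium containing 2% charcoal/dextran FBS and held 5 hrs at 37 C. Compounds were then added for 18 hrs. CCF4 substrate was applied for 2 hrs at room temperature before fluorescence reading.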

In assay [17] the target is Peroxisome proliferator-activated receptor delta (Homo sapiens) (UniProt Q03181). Described as above. The conditions noted are these: HEK293T PPARd-UAS-bla, beta-lactamase FRET ratio, 18 h; series mostly up to 76.7 µM. Summed up:
as §1

A short description of assay [18]: qHTS assay for small molecule agonists of the antioxidant response element (ARE) signaling pathway (AID 651741; active = well fitted activation curve with a large enough effect in the signal ratio; inconclusive = small, poorly fitted or top-dose-only effect, or effect the other way, or a change in a side signal; the % refers to the signal ratio; also: potency is read from the fitted curve at half-maximal effect; as to activation: % of control where 0% means no effect). The conditions noted are these: HepG2 ARE-bla reporter, beta-lactamase FRET ratio, 16 h; series mostly up to 96 µM. In a few lines:
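HepG2 ARE-bla cells plated at 2,000 cells/well and incubated 5 h at 37 C/5% CO2 received 23 nL compound in DMSO. After 16 h at 37 C, LiveBLAzer B/G FRET substrate was applied for 2 h at room temperature and fluorescence read.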

A short description of assay [19]: Cell Viability - Hek293 (AID 427;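 active = compounds whose dose-response curve shows a full or clear partial loss of cell viability, called from curve shape rather than a numeric limit; inconclusive = weak partial curves or an effect only at the top dose; inactive = no dose-dependent loss of viability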;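 also: potency is read from the fitted curve at half-maximal effect; cells exposed to compound for 40 hours at 37 °C before reading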). The conditions noted are these: qHTS. In a few lines:
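Luminescent ATP content (CellTiter-Glo, 20 min at room temperature) was measured after a 40 hr, 37 °C compound exposure of HEK293 cells. AC50 values came from Hill-equation fits of qHTS concentration-response data normalized to DMSO and 100 uM tamoxifen.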

Assay [20] in a line: qHTS assay for small molecule disruptors of the mitochondrial membrane potential - 5 hr assay (AID 651755). Also: nearly all actives have a fitted effect of over 40% in size. Also: potency is read from the fitted curve at half-maximal effect. The following applies: JC-1-type ratio dye; series mostly up to 92.2 µM. Summed up:
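HepG2 cells (2,000/well), attached overnight, exposed to compound 5 hr at 37C, then Mito-MPS dye 30 min. Fluorescence read for monomers (490/535 nm) and aggregates (540/590 nm).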

Several values for one entry are separate records, joined by “and”; a condition that tells them apart may be missing. Identical values can stand only once. Activity calls are given as the source filed them. Unless noted, calls follow the shape of the full dose curve.

Chain of Glucocorticoid receptor (Homo sapiens) (P04150 whole entry, looked up): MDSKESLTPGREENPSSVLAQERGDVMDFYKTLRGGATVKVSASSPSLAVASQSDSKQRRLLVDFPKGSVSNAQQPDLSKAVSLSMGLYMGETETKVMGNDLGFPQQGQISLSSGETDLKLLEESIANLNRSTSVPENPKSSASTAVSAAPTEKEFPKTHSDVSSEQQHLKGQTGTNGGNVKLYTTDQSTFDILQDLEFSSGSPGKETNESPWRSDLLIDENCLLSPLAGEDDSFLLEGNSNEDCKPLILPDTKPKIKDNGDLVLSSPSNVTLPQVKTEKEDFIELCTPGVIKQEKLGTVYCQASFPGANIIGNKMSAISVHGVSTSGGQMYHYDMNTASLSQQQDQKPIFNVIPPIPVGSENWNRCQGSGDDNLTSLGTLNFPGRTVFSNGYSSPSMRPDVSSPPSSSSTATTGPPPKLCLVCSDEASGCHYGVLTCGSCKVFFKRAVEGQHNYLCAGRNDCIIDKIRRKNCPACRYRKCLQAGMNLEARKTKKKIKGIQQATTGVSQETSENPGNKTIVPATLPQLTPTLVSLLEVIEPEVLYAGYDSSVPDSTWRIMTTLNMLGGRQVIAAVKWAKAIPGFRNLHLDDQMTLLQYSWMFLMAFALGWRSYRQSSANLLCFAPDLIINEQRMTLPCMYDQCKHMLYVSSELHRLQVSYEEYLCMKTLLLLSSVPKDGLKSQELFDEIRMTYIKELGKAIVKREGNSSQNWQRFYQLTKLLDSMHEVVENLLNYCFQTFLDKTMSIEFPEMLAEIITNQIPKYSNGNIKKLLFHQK
Chain of Retinoic acid receptor RXR-alpha (Homo sapiens) (P19793 whole entry, looked up): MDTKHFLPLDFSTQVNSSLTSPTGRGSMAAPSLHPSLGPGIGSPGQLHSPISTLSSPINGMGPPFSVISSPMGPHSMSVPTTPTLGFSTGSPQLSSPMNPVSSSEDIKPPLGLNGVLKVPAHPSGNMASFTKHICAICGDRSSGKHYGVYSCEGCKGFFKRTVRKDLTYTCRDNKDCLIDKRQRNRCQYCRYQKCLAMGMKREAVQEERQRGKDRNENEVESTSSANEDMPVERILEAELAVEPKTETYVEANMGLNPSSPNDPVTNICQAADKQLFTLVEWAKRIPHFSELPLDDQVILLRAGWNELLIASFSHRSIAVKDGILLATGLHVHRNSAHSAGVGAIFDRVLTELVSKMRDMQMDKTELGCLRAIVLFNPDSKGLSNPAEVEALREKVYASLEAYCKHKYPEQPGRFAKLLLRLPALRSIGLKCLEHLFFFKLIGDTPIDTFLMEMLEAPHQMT
Chain of Peroxisome proliferator-activated receptor delta (Homo sapiens) (Q03181 whole entry, looked up): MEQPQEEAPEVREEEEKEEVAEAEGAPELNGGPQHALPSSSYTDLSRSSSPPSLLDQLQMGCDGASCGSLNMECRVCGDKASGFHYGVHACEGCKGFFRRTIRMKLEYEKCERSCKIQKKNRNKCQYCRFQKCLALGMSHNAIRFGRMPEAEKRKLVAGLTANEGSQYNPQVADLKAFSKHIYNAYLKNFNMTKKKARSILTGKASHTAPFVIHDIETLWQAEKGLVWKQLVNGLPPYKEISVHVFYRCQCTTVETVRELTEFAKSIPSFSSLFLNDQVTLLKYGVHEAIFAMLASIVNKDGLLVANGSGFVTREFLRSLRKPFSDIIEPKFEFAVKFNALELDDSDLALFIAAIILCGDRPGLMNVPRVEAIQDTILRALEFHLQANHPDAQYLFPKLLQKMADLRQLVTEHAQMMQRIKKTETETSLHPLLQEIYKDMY
Chain of Estrogen receptor (Homo sapiens) (P03372 whole entry, looked up): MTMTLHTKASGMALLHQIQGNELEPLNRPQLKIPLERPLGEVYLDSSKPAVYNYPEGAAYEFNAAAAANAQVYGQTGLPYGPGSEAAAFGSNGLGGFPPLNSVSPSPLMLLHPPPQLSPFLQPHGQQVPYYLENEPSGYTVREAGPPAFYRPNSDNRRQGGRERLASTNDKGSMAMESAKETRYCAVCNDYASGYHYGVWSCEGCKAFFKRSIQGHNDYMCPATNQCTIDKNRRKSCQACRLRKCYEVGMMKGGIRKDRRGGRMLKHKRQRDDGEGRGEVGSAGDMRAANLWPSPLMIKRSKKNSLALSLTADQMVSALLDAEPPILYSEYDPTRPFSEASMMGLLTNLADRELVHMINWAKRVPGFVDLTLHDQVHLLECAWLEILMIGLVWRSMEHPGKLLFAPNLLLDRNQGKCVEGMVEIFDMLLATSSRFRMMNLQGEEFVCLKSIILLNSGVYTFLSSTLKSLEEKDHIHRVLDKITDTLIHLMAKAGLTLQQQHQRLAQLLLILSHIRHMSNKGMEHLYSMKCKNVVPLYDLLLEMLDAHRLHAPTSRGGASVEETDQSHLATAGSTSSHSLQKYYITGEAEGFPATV
Chain of Peroxisome proliferator-activated receptor gamma (Homo sapiens) (P37231 whole entry, looked up): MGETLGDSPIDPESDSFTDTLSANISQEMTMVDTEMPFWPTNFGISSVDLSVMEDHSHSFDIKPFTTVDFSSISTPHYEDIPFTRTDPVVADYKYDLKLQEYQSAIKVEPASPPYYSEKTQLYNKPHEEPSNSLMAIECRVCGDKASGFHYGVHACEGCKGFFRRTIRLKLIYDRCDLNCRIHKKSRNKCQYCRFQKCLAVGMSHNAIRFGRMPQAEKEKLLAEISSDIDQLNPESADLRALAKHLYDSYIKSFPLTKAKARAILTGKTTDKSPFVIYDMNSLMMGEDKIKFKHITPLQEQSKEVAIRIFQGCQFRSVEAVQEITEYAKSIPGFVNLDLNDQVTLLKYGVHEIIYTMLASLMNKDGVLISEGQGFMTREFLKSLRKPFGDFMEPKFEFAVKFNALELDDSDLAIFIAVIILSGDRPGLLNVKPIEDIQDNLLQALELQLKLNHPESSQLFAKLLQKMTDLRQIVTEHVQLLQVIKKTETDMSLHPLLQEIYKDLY

Consider `O=[N+]([O-])c1ccccc1O`, for which the Potency in assay [1] and in assay [2] was > 92 µM (inactive) throughout. Besides, the Potency entry in assay [3], in assay [4], in assay [6], in assay [10] and in [13] was “inactive” throughout. Besides, the result in assay [5], in [8], in assay [9] and in assay [11] was inactive. For the same compound, the activation is 0.494% (inactive) in [7] and 0.0323% (inactive) in assay [12].
Regarding `C=CC(=O)OCC(C)C`, the Potency in assay [1] and in [2] was > 92 µM (inactive) each time. Also, the compound was classed as inactive in [5], in assay [8], in [17] and in assay [9]. Besides, the Potency entry in [6], in assay [14], in assay [15], in assay [10], in [18] and in assay [13] was “inactive” throughout. For the same compound, the activation was -2.2% (inactive) in assay [7] and 0.0769% (inactive) in assay [12]. For the same compound, the max response in assay [16] was -6.69%.
In the case of `N#CC(Br)Br`, the values for the Potency in assay [1], in assay [19] and in assay [18] were > 92 µM (inactive), > 92 µM (inactive) and 42.2 µM (active), respectively. In addition, the compound was called inactive in assay [5], in assay [17] and in assay [9]. Moreover, the Potency entry in [14], in assay [15], in assay [10], in assay [20] and in assay [13] was “inactive” throughout. Further, the activation in assay [7] was -5.99% (inactive); in [12], 1.38% (inactive). Besides, in assay [16], the max response was -6.9%.
Take `CN(C)c1ccc(N)cc1`: the Potency in assay [1] was 28.3 µM (active); in assay [2] it was 72.8 µM (active); in assay [14], 31.6 µM [inconclusive] (active); in [18] it was 33.5 µM (active); in [20], 29.8 µM (active); in assay [12], 44.7 µM (active). Moreover, the Potency result in assay [15] and in assay [10] was “inactive” in each case. Moreover, in assay [16], the max response is -7.4%. The outcome in [17] and in assay [9] was inactive.
As to `CCCCOCC1CO1` (stereo not given), the Potency in [1] and in assay [2] was > 92 µM (inactive) each time. Further, the Potency entry in assay [3], in assay [4], in assay [6], in [14], in [10] and in assay [18] was “inactive” each time. Besides, the Potency result in assay [20] and in assay [13] was “inactive” in each case. The compound was called inactive in assay [5], in [8] and in assay [17]. Besides, the activation in assay [7] was -2.49% (inactive). For the same compound, in [16], the max response was found to be 13.9%.
Regarding `c1ccc2c(c1)CCNC2`, the Potency in [1] and in assay [2] was > 92 µM (inactive) throughout. Moreover, the Potency result in assay [3], in [6], in [10], in assay [18], in [20] and in assay [13] was “inactive” throughout. In addition, the max response in [16] is 5.94%. Also, the result in assay [17] and in [11] was inactive. The activation in assay [12] is -1.3% (inactive).
Turning to `Nc1ccc(Cl)c(Cl)c1`, the Potency in assay [1] and in assay [2] was > 92 µM (inactive) each time. The Potency entry in [6], in assay [20] and in [13] was “inactive” each time. In assay [16], the max response is -10.6%. The result in [17], in assay [9] and in assay [11] was inactive.
Turning to `c1ccc(N=NNc2ccccc2)cc1`, the Potency in assay [1] is > 92 µM (inactive); in assay [2], > 92 µM (inactive); in [19], > 92 µM (inactive); in [18], 26.6 µM (active) and 9.69 µM (active). Moreover, the Potency result in assay [3], in assay [4], in [14] and in [15] was “inactive” each time. Moreover, the compound was classed as inactive in assay [5], in [17], in assay [9] and in assay [11]. For the same compound, the max response in assay [16] was -9.27% and 22.4%.
Turning to `ClCC(Cl)CCl`, the Potency in assay [1] and in [2] was > 92 µM (inactive) in each case. The Potency entry in assay [3], in assay [4], in [6], in assay [18], in [20] and in [13] was “inactive” in each case. The activation in assay [7] is -1.49% (inactive) and -1.66% (inactive). Further, the outcome in assay [8], in assay [17] and in [11] was inactive. Also, the max response in [16] stood at 17.7%.
